Records with an inconclusive call do not appear. A number with no mark means an inactive call. Activity calls are given as the source filed them. Calls come from the whole dose curve; as a rule, active = well fitted curve in the direction sought with a large enough effect; inconclusive = small, poorly fitted or top-dose-only effect, or another doubt; inactive = no such curve, though single readings can be large or run the other way.
Test: qHTS Assay for Identifying Gametocytocidal Compounds (AID 743244);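 for max response: actives lower the fluorescent signal which means gametocytes are killed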
Settings: P. falciparum 3D7 stage III-V gametocytes, alamarBlue, 72 h; max response: hits give low values
Summary of the method: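 Stage III–V gametocytes of P. falciparum 3D7 were seeded at 20,000 cells/well onto pre-dispensed compounds. After 72 h, 37 °C, 5% CO2, alamarBlue was added for another 24 h.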
% is set by controls: 0 for no effect and ±100 for the full control effect; potency is the fitted concentration of half-maximal effect.

Row | Structure (SMILES) | max response [%] | Potency
1 | CC(=O)O[C@@H]1C(=O)O[C@@H]2[C@H]1OC(=O)[C@@H]2OC(C)=O | 14.5 | 
2 | O=[N+]([O-])c1ccc(O)c2ncccc12 |  | 8.91 µM (active)
3 | COc1ccccc1OCC1CNC(=O)O1 (centres undefined) | -14.2 | 
4 | CCCCCC(=O)O[C@]1(C(C)=O)CC[C@H]2[C@@H]3CCC4=CC(=O)CC[C@]4(C)[C@H]3CC[C@@]21C | 7.11 | 
5 | O=C(CS(=O)Cc1ccco1)NC/C=C\COc1cc(CN2CCCCC2)ccn1 (centres undefined) | 9.57 | 
6 | COc1cc(C(=O)OC(COCCC(C)C)CN2CCOCC2)cc(OC)c1OC (centres undefined) | 4.25 | 
7 | CC1(C)O[C@@H]2C[C@H]3[C@@H]4CCC5=CC(=O)C=C[C@]5(C)[C@@]4(F)[C@@H](O)C[C@]3(C)[C@]2(C(=O)CO)O1 | -0.0995 | 
8 | CC1(C)O[C@@H]2C[C@H]3[C@@H]4C[C@H](F)C5=CC(=O)C=C[C@]5(C)[C@@]4(F)[C@@H](O)C[C@]3(C)[C@]2(C(=O)CO)O1 | -5.96 | 
9 | CC1(C)S[C@@H]2[C@H](NC(=O)C(c3ccccc3)S(=O)(=O)O)C(=O)N2[C@H]1C(=O)O (some centres undefined) | -17.7 | 
